Assay outcomes from PubChem BioAssay.
Only some compounds are listed: those with a hit (about 3.8% of all), similar ones and a draw of the others.
MBNL1-CUG inh: qHTS Assay for Inhibitors of MBNL1-poly(CUG) RNA binding; 0.036% of 280,000 active; TR-FRET MBNL1-His/biotin-(CUG)12 binding, 665/545 ratio; Potency, µM (highest dose often 57.5 µM), for inactives: at the top dose activity change, negative = inhibition, most hits filed as inhibitors; Muscleblind-like protein 1 (Homo sapiens), Q9NR56; active = well fitted inhibition curve with a large enough effect in the signal ratio, with a control signal flat, not every such curve was filed as active; inconclusive = small, poorly fitted or top-dose-only effect, or effect the other way, or a change in a side signal; inactive = no such curve, though single readings can be large or run the other way; the % refers to the signal ratio; also: potency is read from the fitted curve at half-maximal effect; % is scaled to controls: 0 for no effect and ±100 for the full control effect
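Ratiometric TR-FRET (665 over 545 nm, excitation 340 nm) tracks disruption of MBNL1-His/biotin-(CUG)12 complex after 60 min at room temperature, with compounds at 92 nM to 58 uM final.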
KCNH2 WT inh: qHTS for Inhibitors of KCHN2 3.1: Wildtype qHTS. activity change, % at 1.84 µM. 0.37% of 340,000 active. U2OS, BacMam KCNH2, thallium flux FluxOr; stronger effect = lower value. Voltage-gated inwardly rectifying potassium channel KCNH2 (Homo sapiens), Q12809;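 active = maximum activity change below -70%; inconclusive = maximum activity change between -70% and -50%; inactive = maximum activity change above -50%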; also: % is scaled to controls: 0 for no effect and ±100 for the full control effect
Target sequence (Q12809 whole entry, looked up): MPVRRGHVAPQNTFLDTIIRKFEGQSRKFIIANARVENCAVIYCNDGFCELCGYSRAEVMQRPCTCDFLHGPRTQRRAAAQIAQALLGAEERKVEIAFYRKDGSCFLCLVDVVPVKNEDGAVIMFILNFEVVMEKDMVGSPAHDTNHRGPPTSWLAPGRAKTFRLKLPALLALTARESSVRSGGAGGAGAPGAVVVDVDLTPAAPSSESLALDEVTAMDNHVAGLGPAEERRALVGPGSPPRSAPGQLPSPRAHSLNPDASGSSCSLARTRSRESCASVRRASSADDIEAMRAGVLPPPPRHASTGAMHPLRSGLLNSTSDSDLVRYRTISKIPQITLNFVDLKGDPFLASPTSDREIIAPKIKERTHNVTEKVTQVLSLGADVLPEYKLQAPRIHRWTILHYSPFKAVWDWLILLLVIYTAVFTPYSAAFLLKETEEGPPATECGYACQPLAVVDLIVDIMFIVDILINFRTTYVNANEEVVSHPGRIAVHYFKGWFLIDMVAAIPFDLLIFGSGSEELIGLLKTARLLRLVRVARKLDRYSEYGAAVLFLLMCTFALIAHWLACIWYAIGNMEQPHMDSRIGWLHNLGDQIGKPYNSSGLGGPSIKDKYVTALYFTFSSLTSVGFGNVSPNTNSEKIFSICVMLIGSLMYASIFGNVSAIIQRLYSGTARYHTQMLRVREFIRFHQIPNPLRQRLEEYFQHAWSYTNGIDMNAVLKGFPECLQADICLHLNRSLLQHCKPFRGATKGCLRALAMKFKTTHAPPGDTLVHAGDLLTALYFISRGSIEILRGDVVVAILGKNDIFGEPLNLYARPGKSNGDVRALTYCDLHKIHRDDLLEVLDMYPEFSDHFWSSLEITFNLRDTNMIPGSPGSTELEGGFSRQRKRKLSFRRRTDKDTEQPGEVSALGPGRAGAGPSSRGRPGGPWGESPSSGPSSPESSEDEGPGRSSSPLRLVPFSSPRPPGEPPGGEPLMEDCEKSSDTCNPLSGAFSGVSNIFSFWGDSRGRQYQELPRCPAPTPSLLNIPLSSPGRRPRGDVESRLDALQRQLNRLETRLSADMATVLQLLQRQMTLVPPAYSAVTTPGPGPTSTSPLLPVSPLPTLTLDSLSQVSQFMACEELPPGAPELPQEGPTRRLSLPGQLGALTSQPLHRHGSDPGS
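U2OS cells transduced with wild-type KCNH2 virus are loaded with FluxOr dye for 45 min, and thallium flux is measured in kinetic reads before and after stimulation buffer. Rate constants are normalized to DMSO controls.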
KCNH2 3.1 inh: qHTS for Inhibitors of KCHN2 3.1: Mutant qHTS. activity change, % (tested at about 1.8 µM). Potassium voltage-gated channel subfamily H member 2, brain isoform KCNH2 3.1 (human). U2OS KCNH2 3.1, thallium flux FluxOr; stronger effect = lower value. 0.95% of 340,000 active;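 active = maximum activity change below -70%; inconclusive = maximum activity change from -70% to -50%; inactive = maximum activity change above -50%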;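 also: thallium influx rate constant from kinetic fluorescence after stimulation buffer; % is scaled to controls: 0 for no effect and ±100 for the full control effect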
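Thallium flux read-out: FluxOr dye with Red40 quencher in HBSS/HEPES, 45 min at RT. Rate constants from kinetic reads were normalized to positive and negative DMSO controls. Cells: U2OS virally expressing the 3.1 isoform.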
PLK1 PBD inh: qHTS for Inhibitors of PLK1-PDB (polo-like kinase 1 - polo-box domain): Primary Screen. Serine/threonine-protein kinase PLK1 (Homo sapiens), P53350. Plk1 PBD binding of FITC phosphopeptide, fluorescence polarization. Potency, µM, for inactives: max response, negative = inhibition, most hits filed as inhibitors. 2.8% of 360,000 active; also: potency is read from the fitted curve at half-maximal effect; series mostly up to about 57 µM; % is scaled to controls: 0 for no effect and ±100 for the full control effect; nearly all actives have a fitted effect of over 65% in size
CBFb-RUNX1 inh: qHTS Assay for Compounds Blocking the Interaction Between CBF-beta and RUNX1 for the Treatment of Acute Myeloid Leukemia; AlphaScreen CBFb-His/RUNX1-biotin binding, biochemical; Potency, µM (highest dose often 59.8 µM), without a hit: top-dose activity, negative = inhibition, usual class: inhibitors; 230,000 tested, under 10 active; also: % of control where 0% means no effect
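AlphaScreen binding: CBFb-His and RUNX1-biotin (30 nM each) preincubated 20 min, compound added for 15 min, then nickel and streptavidin beads for 90 min, all at room temperature. Disruption of the interaction by any mechanism counts as activity.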
VDR inh: Inhibitors of the vitamin D receptor (VDR): qHTS. 0.93% of 400,000 active. Potency, µM, for inactives: max response, negative = inhibition, actives largely listed as inhibitors. VDR-SRC2-3 peptide fluorescence polarization, 2 h; also: potency is read from the fitted curve at half-maximal effect; % is scaled to controls: 0 for no effect and ±100 for the full control effect
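Fluorescence polarization assay measuring small-molecule disruption of VDR binding to the coregulator peptide SRC2-3. Compounds were pin-transferred (23 nl) into the reagent mix and incubated 2 h at room temperature before reading.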
* marks the source's active call; other numbers are inactive results; ? = inconclusive; . = no result shown; [ ] = another dose, or the depositor's remark. Unless noted, calls follow the shape of the dose curve; as a rule, active = well fitted curve in the direction sought with a large enough effect; inconclusive = small, poorly fitted or top-dose-only effect, or another doubt; inactive = no such curve, though single readings can be large; an effect the other way counts as inactive or inconclusive.

SMILES	MBNL1-CUG inh	KCNH2 WT inh	KCNH2 3.1 inh	PLK1 PBD inh	CBFb-RUNX1 inh	VDR inh
O=C(CSc1nc(-c2ccccc2)nc2c1Cc1ccccc1O2)Nc1ccc(C(=O)O)cc1	-3%	3	-7	21µM*	?	-15%
CCOc1ccc(-n2c(C)cc(C(=O)CCl)c2C)cc1	-9%	-48	-46	?	-12%	50µM*
COc1ccc(C(=O)NCCCC2CCCC2)cc1OC1CCN(C(C)C)CC1	.	45	-94*	7%	.	.
CCN(CC)C(=O)C1=C(C)Nc2nc3ccccc3n2C1c1ccc(Br)cc1 (stereo unspecified)	.	.	.	.	.	-5%
C/C(CC1CC(COCC(C)C)OC1=O)=N\Nc1nc(-c2ccccc2)cs1 (stereo unspecified)	9%	48	12	21µM*	-6%	?
C=Cc1c(C)/c2[n-]/c1=C\c1[n-]c(c(CC)c1C)/C=c1\[n-]c3c(c1C)C(=O)C(C(=O)[O-])C=3c1[n-]c(c(C)c1CCC(=O)[O-])\C=2.[Cu].[Na+].[Na+] (stereo unspecified)	.	.	.	.	.	32µM*
Cc1nc(C)c(C(=O)Nc2nc3c(C)cccc3s2)o1	14%	17	-5	24µM*	-21%	5%
COc1ccc(N2CCN(CC(=O)NCc3ccc(Cl)cc3)CC2)cc1	2%	20	2	15µM*	.	-11%
COc1ccc(-c2c(C#N)c(SCC(=O)Nc3ccccc3C)nc(C)c2C(=O)Nc2ccccc2)cc1OC	.	.	.	.	.	-16%
CC[C@H](C)[C@H](NC(=O)[C@H](CCC(=O)O)NC(=O)[C@H](CO)NC(=O)[C@@H](NC(=O)[C@H](C)N)C(C)C)C(=O)N[C@@H](CCC(N)=O)C(=O)N[C@@H](CC(C)C)C(=O)N[C@@H](CCSC)C(=O)N[C@@H](Cc1cnc[nH]1)C(=O)N[C@@H](CC(N)=O)C(=O)N[C@@H](CC(C)C)C(=O)NCC(=O)N[C@@H](CCCCN)C(=O)N[C@@H](Cc1cnc[nH]1)C(=O)N[C@@H](CC(C)C)C(=O)N[C@@H](C)C(=O)N[C@@H](CO)C(=O)N[C@H](C(=O)N[C@@H](CCC(=O)O)C(=O)N[C@@H](CCCNC(=N)N)C(=O)N[C@@H](CCSC)C(=O)N[C@@H](CCC(N)=O)C(=O)N[C@@H](Cc1c[nH]c2ccccc12)C(=O)N[C@@H](CC(C)C)C(=O)N[C@@H](CCCNC(=N)N)C(=O)N[C@@H](CCCCN)C(=O)N[C@@H](CCCCN)C(=O)N[C@@H](CC(C)C)C(=O)N[C@@H](CCC(N)=O)C(=O)N[C@@H](CC(=O)O)C(=O)N[C@H](C(=O)N[C@@H](Cc1cnc[nH]1)C(=O)N[C@@H](CC(N)=O)C(=O)N[C@@H](Cc1ccccc1)C(=O)O)C(C)C)C(C)C	.	.	.	.	7%	-12%
CN(C)Cc1ccccc1-c1cc(N(C)Cc2ccco2)ncn1	.	.	.	.	.	-2%
COc1ccccc1C(=O)NNC(=O)c1cccc(C)c1	1%	-3	2	17µM*	.	71µM*
Cc1cc2c(cc1S(=O)(=O)CCC(=O)NC1CCC(C)CC1)OCC(=O)N2 (stereo unspecified)	-13%	-1	-37	-15%	.	-2%
Nc1ccc(-c2c3ccc(=O)cc-3oc3cc(O)ccc23)cc1C(=O)O	?	-4	-6	13µM*	.	0%
CCCNc1nc2ccccc2c(=O)[nH]1	-14%	-5	13	-9%	0%	4%
O=C(NC1CCS(=O)(=O)C1)Oc1ccccc1 (stereo unspecified)	2%	-2	-7	27µM*	2%	-16%
Cc1cc(=O)n(Cc2ccccc2)c2c(C)cccc12	-5%	-1	-12	-4%	.	-8%
COc1cc2[nH]c(=O)n(Cc3ccc(C(=O)N4CCN(c5cc(Cl)ccc5C)CC4)cc3)c(=O)c2cc1OC	.	.	.	.	.	-12%
Cc1ccccc1CCNC(=O)C1CCC(=O)N(CCc2cccc(F)c2)C1 (stereo unspecified)	-1%	11	-6	30µM*	.	1%
Cc1ccc(CCNC(=O)c2ccc3c(c2)c(C)c(C)n3Cc2ccccc2)cc1	.	.	.	.	.	1%
Cc1ncoc1C(=O)Nc1ncc([N+](=O)[O-])s1	?	6	-2	?	-9%	89µM*
Oc1ccc(C(=S)N2CCCCCC2)cc1	5%	-2	4	?	-2%	7%
Cc1[nH]c(-c2ccccn2)nc(=S)c1Cl	6%	-2	-2	30µM*	?	-3%
COc1ccc(-c2ccc(NS(=O)(=O)c3ccc(OC)c(OC)c3)cc2)nn1	.	.	.	.	.	15%
COc1cc(OC)cc(C(=O)NCC(=O)OCC(=O)N2CCc3ccccc32)c1	.	.	21	27µM*	5%	?
SMILES	MBNL1-CUG inh	KCNH2 WT inh	KCNH2 3.1 inh	PLK1 PBD inh	CBFb-RUNX1 inh	VDR inh
Cc1c(Cl)cccc1NC(=S)Nn1cnnc1	.	3	-7	7.5µM*	14%	79µM*
O=C(CN1C(=O)/C(=C/c2ccco2)SC1=S)Nc1ccc(O)c(C(=O)O)c1	?	13	4	?	.	-6%
COc1cc(OC)c2cc[nH]c2c1	5%[11.5 µM]	-6	5	5%	-6%	3%
C=CCn1c2ccccc2c(=O)c2cc(C#Cc3cc(OC)cc(OC)c3)ccc21	.	6	-97*	-2%	.	0%
CCCCCCCCC1=NCCc2c1[nH]c1ccccc21	2%	20	-41	24µM*	.	?
O=C(O)CC/C(=C\c1ccc(N2CCCC2)c([N+](=O)[O-])c1)c1nc2ccccc2s1	11%	4	16	34µM*	?	?
OC(COc1ccccc1F)CN1CCC(Cc2ccccc2)CC1 (stereo unspecified)	1%	-21	?	-13%	.	-13%
Cc1cc2[nH]c(=S)[nH]c2cc1C	.	-1	2	6µM*	6%	-12%
CS/C(=N\S(=O)(=O)c1ccccc1)c1ccccc1	-15%	3	-7	6%	9%	5%
COc1ccccc1CNC(=O)CCc1c(C)nn(-c2ccc(N3CCCCC3)nn2)c1C	.	.	.	.	.	9%
CN(Cc1ccco1)c1ccnc(-c2ccoc2)n1	.	.	.	.	.	45µM*
CCC1CCCCN1CCCNC(=O)c1ccc(/C=C2/Sc3ccccc3NC2=O)cc1 (stereo unspecified)	?	?	-96*	-10%	.	1%
O=C(NCCc1nc2ccccc2n1CCCOc1ccc2ccccc2c1)C1CCCCC1	.	.	.	.	.	-17%
Cc1ccc(S(=O)(=O)Nc2ccnc3ccccc23)cc1	1%	-1	4	27µM*	-3%	?
O=C1/C(=C/c2ccco2)SC(=S)N1c1cccnc1	?	-7	6	17µM*	.	-18%
O=C(Nc1cccc(-c2csc(Nc3ccc(Cl)cc3)n2)c1)c1ccccc1	-1%	19	-14	?	-10%	2%
CC(C)COc1ccc(-c2nn(-c3ccccc3)cc2/C=C2/SC(=S)N(CC(=O)O)C2=O)cc1	-1%	-10	-3	21µM*	.	-9%
CCn1c(-c2ccc(C)cc2)n[nH]c1=S	-3%	-6	29	-15%	5%	-10%
